Screening data: PubChem, National Center for Advancing Translational Sciences (NCATS)
Luc counter: blocks Kinase-Glo luciferase, a counter-screen artifact. AID 1379. Potency, µM (doses to about 38.3 µM), most hits filed as inhibitors. Kinase-Glo luciferase, ATP luminescence, 8 min. Q27757. 200,000 tested, 0.28% active; further: nearly all actives have a fitted effect of over 60% in size
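Inhibition of Kinase-Glo luciferase light generation was assessed at 10 uM ATP in pH 7.2 imidazole buffer, with luminescence measured after eight minutes at ambient temperature.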
HPGD inh: HPGD (human) dehydrogenase inhibition; purified HPGD, NADH fluorescence kinetic, PGE2 substrate; Potency, µM, hits mostly inhibitors; AID 894; 150,000 tested, 4.3% active; active means well fitted inhibition curve with a large enough effect, not every such curve was filed as active; inconclusive means small, poorly fitted or top-dose-only effect, or another doubt; inactive means no such curve, though single readings can be large or run the other way
Target sequence (P15428 whole entry, looked up): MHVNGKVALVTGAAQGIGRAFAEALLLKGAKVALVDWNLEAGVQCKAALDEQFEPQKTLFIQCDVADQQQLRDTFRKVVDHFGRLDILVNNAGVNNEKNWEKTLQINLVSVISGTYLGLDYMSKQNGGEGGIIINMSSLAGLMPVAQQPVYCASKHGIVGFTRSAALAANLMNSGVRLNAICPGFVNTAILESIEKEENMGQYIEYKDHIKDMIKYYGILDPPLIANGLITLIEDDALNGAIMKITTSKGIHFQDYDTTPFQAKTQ
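NADH formation kinetics: reaction with 30 uM PGE2 and 1 mM NAD+ (final), 20 nM enzyme, Tris-HCl pH 8 with Tween 20, after 15 min compound preincubation at room temperature. Fluorescence change, last versus first of five reads.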
ALDH1A1 block: blocks purified human ALDH1A1 activity. AID 1030. 220,000 tested, 7.3% active. P00352. Purified ALDH1A1, NADH fluorescence, propionaldehyde substrate. Potency, µM (top dose mostly 75.3 µM), hits mostly inhibitors; active means well fitted inhibition curve with a large enough effect, not every such curve was filed as active; inconclusive means small, poorly fitted or top-dose-only effect, or another doubt; inactive means no such curve, though single readings can be large or run the other way
HTT ATP protect: protects HTT-Q103 PC12 cells, measured by ATP | 230,000 tested, 0.14% active | Potency, µM (highest dose often 56.4 µM), hits mostly activators | AID 1471 | PC12 HTT-Q103 induced, cytoprotection, ATP luminescence, 40 h; further: nearly all actives have a fitted effect of over 45% in size
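Huntington model: PC12 line, ecdysone-inducible HTTQ103 exon1–GFP, tebufenozide 100 nM. Test articles in a dose series. Endpoint luminescence from cellular ATP.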
Lamin A splicing: LMNA splicing modulation. HeLa LMNA splicing GFP/RFP minigene ratio, 48 h. Potency, µM (titrated, usually from 46.1 µM), most hits filed as inhibitors. 200,000 tested, 0.01% active; active means well fitted inhibition curve with a large enough effect in the signal ratio, with a control signal flat, not every such curve was filed as active; inconclusive means small, poorly fitted or top-dose-only effect, or effect the other way, or a change in a side signal; the % refers to the signal ratio
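S3 HeLa cells stably expressing lamin A-EGFP splicing minigene plus DsRed2, 600 cells/well, 48 h compound exposure at 37C. Laser-scanning cytometry; analysed as GFP (500-530 nm)/RFP (575-640 nm) total intensity ratio; 0.5% DMSO vehicle.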
HTT aggregate: reduces HttQ103-GFP aggregates in PC12 cells; Potency, µM (titrated, usually from 46.1 µM), usual class: inhibitors; PC12 HttQ103-GFP aggregates, Acumen cytometry, 40 h; 220,000 tested, 1.1% active; further: nearly all actives have a fitted effect of over 60% in size
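Using laser scanning cytometry, GFP-positive aggregates were counted after lysis of PC12 cells induced with 100 nM tebufenozide to express HTT exon 1 Q103–GFP. Compounds were tested in titration.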
Each line names hits and unclear results; the compound was inactive in the other large screens; ! = repeats disagree. An excerpt weighted towards active compounds, which were near 9% of everything screened. Unless noted, the call rests on the fitted dose curve; in most records, active means well fitted curve in the direction sought with a large enough effect; inconclusive means small, poorly fitted or top-dose-only effect, or another doubt; inactive means no such curve, though single readings can be large; an effect the other way counts as inactive or inconclusive.

CCCC[N+]12CCC(CC1)C(C(=O)c1cccs1)C2 (stereo not drawn)	none
CC(=O)N1CCN(c2ccc(N=Cc3c(O)n(-c4ccc(Cl)cc4)c(=O)[nH]c3=O)cc2)CC1	none
CCC(C)C(=O)OC1C(O)C2C(CN3CC(C)CCC3[C@]2(C)O)C2C[C@]34O[C@@]5(O)C(OC(=O)C(C)(O)C(C)O)CCC3(C)C5C(OC(C)=O)C(OC(C)=O)C4[C@@]21O (stereo partly drawn)	none (no result: Lamin A splicing, HTT aggregate)
COc1ccc(N=Nc2c(O)[nH]c(=S)[nH]c2=O)cc1	Luc counter inconclusive (no result: HPGD inh)
COc1ccc(/C=C2\C(=N\O)C3CCN2CC3)cc1	none
COP(=S)(OC)Oc1ccc([N+](=O)[O-])cc1	ALDH1A1 block 20µM, Lamin A splicing inconclusive (no result: HTT aggregate)
Cc1cc(OC(=O)CCNC(=O)OC(C)(C)C)c2c3c(c(=O)oc2c1)CCC3	HPGD inh inconclusive, ALDH1A1 block 1.8µM, Lamin A splicing inconclusive
O=C1NC(=O)C(=Cc2csc3ccccc23)C(=O)N1	ALDH1A1 block 10µM (no result: Luc counter, HPGD inh, Lamin A splicing)
COc1ccc(C(c2ccc(OC)cc2)C(Cl)(Cl)Cl)cc1	ALDH1A1 block 14.1µM! (no result: HTT aggregate)
CCCCOC(=O)COc1cc(C)cc2oc(=O)c3c(c12)CCC3	ALDH1A1 block 10µM
CN(C(=O)CN1CC=C(c2ccccc2)CC1)c1c(N)n(Cc2ccccc2)c(=O)[nH]c1=O	Lamin A splicing inconclusive (no result: HPGD inh)
CC1CCCC(C)N1/N=C/c1c[nH]c2ccc(Br)cc12 (stereo not drawn)	ALDH1A1 block inconclusive, HTT aggregate inconclusive
O=C1NC(=O)C(=Cc2coc3ccccc3c2=O)C(=O)N1	ALDH1A1 block 3.55µM (no result: HPGD inh, Lamin A splicing)
COC(=O)C[C@]1(C(=O)OC)CN(C#N)N(c2ccc(Cl)cc2)C12c1ccccc1-c1ccccc12	Lamin A splicing inconclusive, HTT aggregate 5.6µM
O=C(CSc1nnc(NC(=O)C2CCCCC2)s1)NCc1ccco1	Lamin A splicing inconclusive (no result: HPGD inh)
N/C(=N\N=C/c1ccc(-c2ccc(O)c(C(=O)O)c2)o1)N[N+](=O)[O-]	HPGD inh 7.1µM, ALDH1A1 block inconclusive
CN1c2ccc([N+](=O)[O-])cc2CC2(C(=O)NC(=O)NC2=O)C1c1ccccc1 (stereo not drawn)	HTT aggregate inconclusive
O=C(OCCCCN1C(=O)c2ccccc2C1=O)c1ccc(Br)o1	HPGD inh 16µM, ALDH1A1 block inconclusive, Lamin A splicing inconclusive
NCCNCCNCCNCCN	ALDH1A1 block 32µM, HTT ATP protect inconclusive, Lamin A splicing inconclusive (no result: Luc counter)
CN1C(=O)NC(=O)/C(=C/c2ccc(C(=O)O)cc2)C1=O	none (no result: Luc counter, HPGD inh, ALDH1A1 block, Lamin A splicing)
O=C(O)Cn1cc(/C=C2\C(=O)NC(=O)N(Cc3ccco3)C2=O)c2ccccc21	ALDH1A1 block 8.91µM (no result: HPGD inh)
O=S(=O)(Cl)c1ccccc1	ALDH1A1 block inconclusive (no result: Luc counter, Lamin A splicing, HTT aggregate)
CC(=O)Nc1ccc(C2CN(C)CC2C(=O)c2ccc(Cl)cc2)cc1 (stereo not drawn)	ALDH1A1 block inconclusive (no result: HPGD inh)
C[C@@H]1CC[C@@]2(OC1)O[C@H]1[C@@H](O)[C@H]3[C@@H]4CC[C@H]5C[C@@H](O[C@@H]6O[C@H](CO)[C@H](O[C@@H]7O[C@H](CO)[C@@H](O)[C@H](O[C@@H]8OC[C@@H](O)[C@H](O)[C@H]8O)[C@H]7O[C@@H]7O[C@H](CO)[C@@H](O)[C@H](O[C@@H]8O[C@H](CO)[C@@H](O)[C@H](O)[C@H]8O)[C@H]7O)[C@H](O)[C@H]6O)[C@H](O)C[C@]5(C)[C@H]4CC[C@]3(C)[C@H]1[C@@H]2C	ALDH1A1 block 20µM (no result: Luc counter, Lamin A splicing, HTT aggregate)
CC(=O)Nc1ccc(S(=O)(=O)NC(CC(=O)N2CCC3(CC2)OCCO3)C(C)C)cc1 (stereo not drawn)	none
O=c1c2ccccc2nc(/C=C/c2ccc([N+](=O)[O-])o2)n1-c1ccc(O)cc1	ALDH1A1 block inconclusive (no result: HPGD inh, Lamin A splicing)
O=C1NC(=O)C(=C/C=C/c2coc3ccc(Br)cc3c2=O)C(=O)N1	ALDH1A1 block 3.16µM (no result: Luc counter, HPGD inh)
CCCOC(=O)c1ccccc1C(=O)OCCC	ALDH1A1 block inconclusive (no result: Luc counter, Lamin A splicing, HTT aggregate)
O=c1[nH]c(=S)n(Cc2ccc(F)cc2)c(O)c1C=NCCCn1ccnc1	none (no result: Luc counter, HPGD inh, ALDH1A1 block, Lamin A splicing)
Cc1nn(-c2ccccc2)c2c1C(c1ccc3c(c1)OCO3)SCC(=O)N2 (stereo not drawn)	HPGD inh 8.91µM
